Measured values reported in the antibiotic and cytotoxicity screens of Wong et al. (2023).
Out of some 39,000 compounds screened, about 500 (1.3%) were called active. For the sample, actives were picked, then their nearest neighbours and some compounds at random.

tested on: S. aureus RN4220; assay: growth inhibition call (relative growth <= 0.2); settings: 50 µM

Growth inhibition call, active:
C=C(NC(=O)C(=C)NC(=O)c1csc(C2=NC3c4csc(n4)C4NC(=O)c5csc(n5)C(C(C)(O)C(C)O)NC(=O)C5CSC(=N5)C(=CC)NC(=O)C(C(C)O)NC(=O)c5csc(n5)C3(CC2)NC(=O)C(C)NC(=O)C(=C)NC(=O)C(C)NC(=O)C(C(C)CC)NC2C=Cc3c(C(C)O)cc(nc3C2O)C(=O)OC4C)n1)C(N)=O (stereo unspecified), CC[C@H](C)[C@H](N)C1=N[C@H](C(=O)N[C@@H](CC(C)C)C(=O)N[C@H](CCC(=O)O)C(=O)N[C@H](C(=O)N[C@H]2CCCCNC(=O)[C@H](CC(N)=O)NC(=O)[C@@H](CC(=O)O)NC(=O)[C@H](Cc3cnc[nH]3)NC(=O)[C@@H](Cc3ccccc3)NC(=O)[C@H]([C@@H](C)CC)NC(=O)[C@@H](CCCN)NC2=O)[C@@H](C)CC)CS1, N[C@@H]1[C@H]2CN(c3nc4c(cc3F)c(=O)c(C(=O)O)cn4-c3ccc(F)cc3F)C[C@@H]12, O=C(Nc1cc(C(F)(F)F)cc(C(F)(F)F)c1)Nc1c(Br)cc(Br)cc1-c1nn[nH]n1, CON=C(C(=O)NC1C(=O)N2C(C(=O)[O-])=C(COC(C)=O)CSC12)c1csc(N)n1.[Na+] (stereo unspecified), COc1ccc(NC(=O)N(C)C[C@@H]2Oc3c(NC(=O)Nc4ccc(C(F)(F)F)cc4)cccc3C(=O)N([C@@H](C)CO)C[C@@H]2C)cc1, CC(NCCCc1cccc(C(F)(F)F)c1)c1cccc2ccccc12.Cl (stereo unspecified), C[C@H](CO)N1C[C@H](C)[C@@H](CN(C)C(=O)Nc2ccc(C(F)(F)F)cc2)OCCCC[C@H](C)Oc2ccc(NS(=O)(=O)c3cn(C)cn3)cc2C1=O, O=C1OCCN1N=Cc1ccc([N+](=O)[O-])o1, NC(=O)c1cc[n+](CC2=C(C(=O)O)N3C(=O)[C@@H](NC(=O)Cc4cccs4)[C@H]3SC2)cc1

Growth inhibition call, inactive:
O=C(/C=C/c1ccc(CNc2ccc([C@H]3O[C@@H](CSc4ccncc4)C[C@H](c4ccccc4)O3)cc2)cc1)NO, C[N+](C)(C)CCCCNC(=O)[C@@H]1C[C@@H]2C(=O)N[C@@H](CCCC[N+](C)(C)C)C(=O)N2[C@@H]1c1cccc(OCCO)c1, C[C@@H]1CCCCO[C@@H](CN(C)Cc2ccc(C(=O)Nc3ccccc3N)cc2)[C@@H](C)CN([C@H](C)CO)C(=O)c2cc(NS(=O)(=O)c3ccc(F)cc3)ccc2O1, Cc1cccc(N2C[C@@H](CN)OC2=O)c1, C[C@H](CO)N1C[C@H](C)[C@H](CN(C)Cc2ccccc2C(F)(F)F)OCc2ccccc2-c2ccccc2C1=O, C[C@@H]1CCCCO[C@@H](CN(C)Cc2ccc(Cl)c(Cl)c2)[C@H](C)CN([C@H](C)CO)C(=O)c2cc(NC(=O)C3CCCCC3)ccc2O1, C[C@H]1CC/C=C\[C@H]2O[C@@]34C=CCN(c5ccc6ccccc6c5)C(=O)[C@H]3N(CCCO)C(=O)[C@@H]4[C@@H]2C(=O)O1, CN(C)[C@@H]1C(=O)[C@@H](C(N)=O)C(=O)[C@@]2(O)C(=O)[C@H]3C(=O)c4c(O)cccc4C[C@H]3C[C@@H]12, C[C@@H]1CN([C@H](C)CO)C(=O)c2cccc(NS(=O)(=O)c3ccccc3)c2O[C@@H]1CN(C)Cc1ccncc1, CCn1cc(C(=O)O)c(=O)c2cnc(N3CCNCC3)nc21, C[C@@H]1CN([C@@H](C)CO)C(=O)c2cccc(NC(=O)Nc3ccccc3)c2O[C@@H]1CN(C)C(=O)Nc1ccc(C(F)(F)F)cc1, C[C@H]1CCCCO[C@H](CN(C)CC2CCCCC2)[C@@H](C)CN([C@@H](C)CO)C(=O)c2cc(NC(=O)Nc3cccc4ccccc34)ccc2O1, C[C@H]1CN([C@@H](C)CO)C(=O)CCCn2nncc2CO[C@@H]1CN(C)S(=O)(=O)c1ccc2c(c1)OCCCO2, CCCC#Cc1cnc2c(c1)C(=O)N([C@@H](C)CO)C[C@H](C)[C@@H](CN(C)S(=O)(=O)c1cn(C)cn1)O2, CS(=O)(=O)CCNCc1ccc(-c2ccc3ncnc(Nc4ccc(OCc5cccc(F)c5)c(Cl)c4)c3c2)o1 [listing 1 of 2 here], CS(=O)(=O)CCNCc1ccc(-c2ccc3ncnc(Nc4ccc(OCc5cccc(F)c5)c(Cl)c4)c3c2)o1 [listing 2 of 2 here], C[C@H]1CN([C@@H](C)CO)C(=O)c2c(c3ccccc3n2C)-c2ccccc2CO[C@H]1CN(C)Cc1ccc(C(=O)O)cc1, NCCOB(c1ccccc1)c1ccccc1, CC(C)NC(=O)Nc1ccc2c(c1)C(=O)N([C@H](C)CO)C[C@@H](C)[C@@H](CN(C)Cc1ccc(Cl)c(Cl)c1)OCCCC[C@H](C)O2, Cc1ccc(S(=O)(=O)Nc2cccc3c2O[C@@H](CN(C)CC2CC2)[C@@H](C)CN([C@H](C)CO)C3=O)cc1, NNC(=O)c1nc(-c2ccccc2)no1, C[C@H](CO)N1C[C@H](C)[C@@H](CN(C)Cc2ccc(C(=O)O)cc2)Oc2ccc(NC(=O)Cn3cnnn3)cc2C1=O, O=C(C[C@@H]1CC[C@H]2[C@@H](COC[C@@H](O)CN2S(=O)(=O)c2ccc(Cl)cc2)O1)N1CCc2ccccc2C1, Cc1noc(C)c1S(=O)(=O)N(C)C[C@H]1Oc2ccc(NC(=O)CCC(F)(F)F)cc2CC(=O)N([C@H](C)CO)C[C@H]1C, CCS(=O)(=O)N1C[C@]2(CN(C2)S(=O)(=O)c2cn(cn2)C)c2c([nH]c3cc(ccc23)OC)[C@H]1CO, C[C@@H]1CN([C@H](C)CO)C(=O)c2cccc(NS(C)(=O)=O)c2O[C@H]1CN(C)C(=O)Nc1ccc(C(F)(F)F)cc1, O=C(O)CN1C(=O)c2cccc3cccc(c23)C1=O, Cc1ccc(S(=O)(=O)N(C)C[C@H]2Oc3c(NC(=O)C4CC4)cccc3C(=O)N([C@H](C)CO)C[C@@H]2C)cc1, C[C@@H]1CN([C@@H](C)CO)C(=O)Cc2cc(NC(=O)Nc3ccccc3)ccc2O[C@@H]1CN(C)Cc1ccc(C(F)(F)F)cc1, O=C(N[C@H]1C=C[C@H](CC(=O)N2CCOCC2)O[C@@H]1CO)c1ccc2c(c1)OCO2, C[C@@H]1CN([C@H](C)CO)S(=O)(=O)c2ccc(C#CC3CCCCC3)cc2O[C@@H]1CN(C)C(=O)Cc1ccncc1, COc1ccc2c3c([nH]c2c1)[C@@H](CO)N(C[C@]13CN(C1)S(=O)(=O)c1cccs1)C(=O)c1ccccc1, C[C@H](CO)N1C[C@H](C)[C@H](CN(C)C(=O)Cc2cccnc2)Oc2cc(-c3cncnc3)ccc2S1(=O)=O, COc1ccc(NC(=O)N(C)C[C@@H]2Oc3ccc(NC(=O)CCN4CCOCC4)cc3C(=O)N([C@H](C)CO)C[C@H]2C)cc1, COc1cc(Cc2cc3c(c(CCc4ccccc4)n2)[Si](C(C)C)(C(C)C)OC3)cc(OC)c1OC, c1ccc2c(-c3ccncc3)c[nH]c2c1, C[C@H](CO)N1C[C@H](C)[C@@H](CN(C)CC2CC2)OCCCC[C@H](C)Oc2ccc(NC(=O)CCCCCC(=O)Nc3ccccc3N)cc2C1=O, COc1cccc(NC(=O)N2C[C@H](O)COC[C@H]3O[C@@H](CC(=O)NCc4ccccc4F)CC[C@@H]32)c1, O=C(C[C@H]1CC[C@H]2[C@@H](COC[C@@H](O)CN2C(=O)Nc2cccc(Cl)c2)O1)NCCCN1CCOCC1, Cc1noc(C)c1S(=O)(=O)N(C)C[C@H]1Oc2ccc(NS(=O)(=O)c3ccccc3)cc2CC(=O)N([C@H](C)CO)C[C@@H]1C, O=S1(=O)OC(c2ccc(O)cc2)(c2ccc(O)cc2)c2ccccc21, CC(C)NC(=O)Nc1cccc2c1O[C@H](CN(C)S(=O)(=O)c1ccc(F)cc1)[C@H](C)CN([C@H](C)CO)C2=O, C[C@H]1CCCCO[C@H](CN(C)C(=O)Cc2ccccc2)[C@@H](C)CN([C@@H](C)CO)C(=O)c2cc(NC(=O)Nc3ccc(F)cc3)ccc2O1, COC(=O)c1nc[nH]c1C(=O)OC, CCN(CCCc1ccccc1)CCCc1ccccc1.O=C(O)CC(O)(CC(=O)O)C(=O)O, O=C(O)CC[C@H]1CCCCN1, CN(C)C1CCN(C(=O)c2cnc(-c3noc4cc(-c5cccc(C(F)(F)F)c5)ccc34)s2)CC1, C[C@@H]1CN([C@H](C)CO)S(=O)(=O)c2ccc(-c3cccc(C(=O)N(C)C)c3)cc2O[C@H]1CN(C)C(=O)Cc1ccccn1, C[C@@H]1CCCCO[C@H](CN(C)C(=O)Cc2ccccc2)[C@@H](C)CN([C@@H](C)CO)C(=O)c2cc(NC(=O)C3CCCCC3)ccc2O1, Cc1noc(C)c1NC(=O)N(C)C[C@@H]1OCCCC[C@@H](C)Oc2ccc(NC(=O)C3CCCCC3)cc2C(=O)N([C@@H](C)CO)C[C@@H]1C, O=C(C[C@@H]1C[C@@H]2c3cc(NS(=O)(=O)c4ccc(F)cc4)ccc3O[C@@H]2[C@H](CO)O1)NCc1cccc(F)c1, CC(C)C#Cc1cnc2c(c1)C(=O)N([C@@H](C)CO)C[C@@H](C)[C@H](CN(C)C(=O)c1ccc3c(c1)OCO3)O2, Cc1ccc(CN)cc1Cl, C/C=C\C1=C(C(=O)O)N2C(=O)[C@H](NC(=O)[C@@H](N)c3ccc(O)cc3)[C@@H]2SC1, Cc1noc(C)c1S(=O)(=O)N(C)C[C@@H]1Oc2ccc(NS(=O)(=O)c3ccc(F)cc3)cc2C(=O)N([C@H](C)CO)C[C@@H]1C, C[C@H]1CN([C@@H](C)CO)C(=O)c2cc(NC(=O)Nc3ccc(C(F)(F)F)cc3)ccc2O[C@@H]1CN(C)C(=O)Nc1ccc2c(c1)OCO2
